TcdB GH inh – inhibitors of Clostridioides difficile toxin B glycohydrolase; P18177; TcdB glycohydrolase enzymatic assay, plate reader; inhibition, % at 9.99 µM; actives 0.24% (n = 350,000); in the data active = inhibition above about 10%
BH1578 lux ind – inducers of Vibrio cholerae quorum light production without autoinducers; AID 588436; actives 0.16% (n = 350,000); activation, % at 18.7 µM; V. cholerae BH1578 lux reporter, luminescence, 6 h; in the data active = activation mostly above about 9.7%, no sharp cut-off
Mtb BioA inh – blocks M. tuberculosis BioA enzyme activity | purified M. tuberculosis BioA enzyme, plate reader | inhibition, % at 9.99 µM | actives 0.096% (n = 360,000); in the data active = inhibition above about 40%
FadD28 FP inh – blocks FadD28 binding to the bisubstrate probe. fluorescence polarization. inhibition, % at 12.5 µM. actives 0.22% (n = 360,000). AID 588549; in the data active = inhibition above about 8.5%, passing the limit was not always enough
Numbers stand for hits; - = inactive; . = not tested or not shown. Most compounds without a hit are left out; they make up all but 0.54% or so of the library.

SMILES | TcdB GH inh | BH1578 lux ind | Mtb BioA inh | FadD28 FP inh
O=[N+]([O-])c1cc(Br)ccc1NS(=O)(=O)c1ccccc1 | 19 | - | - | -
CNC(=O)C1Cc2c(-c3ccccc3Oc3ccccc3)ccnc2O1 (configuration not stated) | 13 | - | - | -
Cc1cc(C)c2nc(Cl)c(C3NC(=O)c4ccccc4N3)cc2c1 (configuration not stated) | - | - | . | -
COc1ccc(NC(=S)Nc2nc(CC(=O)Nc3ccccc3OC)cs2)cc1 | . | - | - | -
C[C@@H]1CN([C@H](C)CO)C(=O)c2cc(NS(=O)(=O)c3ccc(F)cc3)ccc2O[C@@H]1CN(C)C(=O)Nc1ccc(C(F)(F)F)cc1 | - | . | - | .
COc1cccc(OCCSc2nnc3sc4ccccc4n23)c1 | . | - | - | -
C[C@H](CO)N1C[C@H](C)[C@@H](CN(C)C(=O)Nc2ccccc2)OCCCC[C@H](C)Oc2ccc(NC(=O)Nc3ccc(F)cc3)cc2C1=O | - | . | - | .
C/C=C/c1ccc(O)c(OC)c1 | - | - | - | -
CCCC(=O)Nc1ccc2c(c1)OC[C@H](C)N(C(=O)c1cnccn1)C[C@H](C)[C@@H](OC)CN(C)C2=O | - | . | . | .
CCCNC(=O)Nc1ccc2c(c1)C(=O)N(C)[C@H]1CC[C@@H](CC(=O)NC3CCC3)O[C@H]1CO2 | . | . | - | .
C[C@H]1CN([C@@H](C)CO)C(=O)c2cc(NS(C)(=O)=O)ccc2O[C@H]1CN(C)S(=O)(=O)c1cccs1 | - | . | - | .
O=C(CN1C(=O)S/C(=C\c2ccccn2)C1=O)Nc1ccccc1 | - | - | - | -
O=c1c(O)cccc2cc(O)c(O)c(O)c12 | - | - | - | 16
COc1ccc(C(CNC(=O)c2oc3ccc(OC)cc3c2C)N2CCCC2)cc1 (configuration not stated) | 12 | - | - | -
CCC(=O)N1CC[C@@H]2[C@@H](CO)N(C)c3ccc(-c4ccccc4)cc3[C@@H]21 | 21.5 | . | - | .
Cc1cc(/C=C2\SC(=S)NC2=O)c(C)[nH]1 | - | - | - | 33
Cc1c(-c2cc(Br)ccc2O)nc2cc3c(cc2c1C)OCO3 | - | - | - | 29
C[C@H](CO)N1C[C@H](C)[C@H](CN(C)S(=O)(=O)c2cn(C)cn2)Oc2c(NC(=O)c3nc4ccccc4s3)cccc2C1=O | - | . | - | .
COc1cccc(Oc2ccc3nnc(C(F)(F)F)n3n2)c1 | 11 | - | . | -
C/C=C/c1ccc2c(c1)O[C@@H](CN(C)C(=O)C1CCOCC1)[C@@H](C)CN([C@@H](C)CO)S2(=O)=O | - | . | - | .
Cc1ccccc1S(=O)(=O)N1CCCc2nc(C)c(C)cc21 | 11 | . | . | .
C[C@@H]1CCCCO[C@H](CN(C)Cc2ccc3c(c2)OCO3)[C@H](C)CN([C@@H](C)CO)C(=O)c2cc(NC(=O)c3ccncc3)ccc2O1 | - | . | - | .
CCCCCCCCCCCCCCC(O)C[N+](C)(CCO)CCO (configuration not stated) | - | - | . | 17
O=[N+]([O-])c1cccc(/C=N/n2c(C3CCCCC3)n[nH]c2=S)c1 | - | - | . | 18
CCc1ccc2oc(-c3cc(N)ccc3Cl)nc2c1 | 14.3 | - | - | -
SMILES | TcdB GH inh | BH1578 lux ind | Mtb BioA inh | FadD28 FP inh
CCCn1nc(NS(=O)(=O)c2cccc3nonc23)c2cc3cccc(C)c3nc21 | - | - | - | 9.9
COc1ccccc1NC(=O)c1ccc(NC(=O)COC(=O)c2ccc(O)cc2)cc1 | - | - | - | -
COc1ccccc1N(CCC#N)C(=O)CSc1nc(-c2ccccc2)cn1N | . | 29 | - | -
CN(C)c1nc(NCc2ccccc2)nc(Oc2ccc(=O)[nH]n2)n1 | . | 17 | - | -
Oc1cc(O)cc(/C=C/c2ccc(O)c(O)c2)c1 | 10 | - | - | -
COCC(=O)N1CC[C@@H]2[C@H]1c1cc(-c3ccccc3)ccc1N(C)[C@H]2CO | 10.7 | . | . | .
CC(=O)C(Sc1nccc(-c2cccs2)n1)C(C)=O | 15 | - | - | -
CNC[C@H]1Oc2ccc(NC(=O)Nc3ccc(OC)cc3)cc2CC(=O)N([C@H](C)CO)C[C@@H]1C | - | . | - | .
O=C(C[C@H]1CC[C@@H]2[C@H](COC[C@@H](O)CN2C(=O)Nc2ccc(Cl)c(Cl)c2)O1)NCc1ccncc1 | 18 | . | - | .
CNC[C@@H]1OCCCC[C@@H](C)Oc2ccc(N(C)C)cc2C(=O)N([C@@H](C)CO)C[C@H]1C | - | . | . | .
CN(C)C(=O)c1ccc(-c2ccccc2[C@@H]2[C@@H](CO)N(C(=O)C3CC3)[C@H]2C#N)cc1 | - | . | . | .
O=S(=O)(NC1CCCCCCC1)c1ccc(F)cc1 | 12 | - | - | -
Cc1ccc(S(=O)(=O)N2CCCC2C(=O)Nc2ccc(O)cc2)cc1 (configuration not stated) | 10 | - | - | -

Assay outcomes: PubChem, Broad Institute
